The whole screen tested about 1,900 compounds, of which about 240 (13%) were called active.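 The calls were made as follows: active = mean inhibition at least 40% at 20 µM, or signal 3 deviations below plate average, so some actives read negative; inactive = the rest.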 The list is a sample of the results.

Broadly, the inhibition is the relative decrease from the control value, in per cent.

The target of the assay is Prothrombin (Bos taurus) (UniProt P00735). Briefly: blocking of thrombin cleavage of Ub4 substrate – biochemical, fluorescence polarization, single concentration, counter-screen for Rpn11 inhibitor project, confirmation (AID 602333).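 Also: plate controls were thrombin with DMSO for no effect and buffer wells lacking thrombin for full effect.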 The note with it: bovine thrombin cleavage of Ub4-pepOG, at 20 µM, active compounds read high.
Prothrombin (Bos taurus), sequence (P00735 whole entry, looked up): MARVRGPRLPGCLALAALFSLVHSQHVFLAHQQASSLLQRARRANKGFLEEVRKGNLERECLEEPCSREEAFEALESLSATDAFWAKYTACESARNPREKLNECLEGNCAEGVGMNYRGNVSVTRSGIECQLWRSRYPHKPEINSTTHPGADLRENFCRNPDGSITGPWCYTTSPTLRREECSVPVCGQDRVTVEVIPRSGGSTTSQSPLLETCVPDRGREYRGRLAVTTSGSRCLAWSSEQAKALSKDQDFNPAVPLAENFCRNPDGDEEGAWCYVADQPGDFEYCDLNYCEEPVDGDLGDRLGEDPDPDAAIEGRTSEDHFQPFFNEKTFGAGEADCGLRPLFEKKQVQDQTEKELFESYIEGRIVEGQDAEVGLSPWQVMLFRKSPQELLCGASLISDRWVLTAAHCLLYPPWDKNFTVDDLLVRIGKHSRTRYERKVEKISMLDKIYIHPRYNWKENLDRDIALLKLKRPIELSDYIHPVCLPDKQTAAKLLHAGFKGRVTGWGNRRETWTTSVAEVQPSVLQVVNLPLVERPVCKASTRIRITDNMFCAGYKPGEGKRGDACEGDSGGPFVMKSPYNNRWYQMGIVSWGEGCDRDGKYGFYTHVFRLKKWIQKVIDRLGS
As to `COc1ccc(CC(=O)Nc2ccc(-c3nnc(-c4ccc(C)cc4)o3)cc2)cc1`, the inhibition was -14.6% (inactive).
As to `Cc1ccc(NC(=O)c2c(NC(=O)CCC(=O)O)sc3c2CCCCC3)cc1`, the inhibition was -10.8% (inactive).
`Cc1nc2ccccc2nc(=O)c1NNc1ccc([N+](=O)[O-])cc1`: the inhibition is 28.5% (inactive).
`CCOc1cc(/C=C2\SC(N3CCCC(C)C3)=NC2=O)ccc1O` (centres undefined): the inhibition was 10% (inactive).
For `CN=c1scc(-c2cc(OC)ccc2OC)n1/N=C/c1c(C)[nH]c2ccccc12`, the inhibition was 30% (inactive).
As to `CCC/C=C(\CCC)C(NC(=O)Cc1ccccc1)c1ccc(C(=O)OC)cc1` (centres undefined), the inhibition was -11.1% (inactive).
With `COc1ccc(-n2c(SCC(=O)Nc3sc4c(c3C#N)CCCC4)nnc2-c2ccc(O)cc2)cc1`, the inhibition is -8.59% (inactive).
For the molecule `O=C(CCS(=O)(=O)c1cccc2nonc12)NCCc1ccccc1Cl`, the inhibition is -6.4% (inactive).
With `COc1ccc(Cl)cc1NC(=O)CCS(=O)(=O)c1ccc(Br)cc1`, the inhibition is -12.6% (inactive).
Turning to `O=C(OCc1cc2ccccc2[nH]c1=O)c1cccnc1`, the inhibition is -12.2% (inactive).
Turning to `CC1CCN(c2ccc3c(c2)S(=O)(=O)c2cc(C(=O)O)ccc2C3=O)CC1`, the inhibition was 18.1% (inactive).
Take `COc1ccc(CNC(=O)c2nnn(CC(=O)Nc3cc(C)cc(C)c3)c2N)cc1`: the inhibition was -6.95% (inactive).
For `COc1cccc(/C=C(/CC(=O)Nc2ccc(N3CCOCC3)cc2)c2nc3ccccc3s2)c1`, the inhibition was 7.25% (inactive).
As for `Cc1ccc(-c2nnc(-c3ccc(NC(=O)c4cccs4)cc3)o2)cc1`, the inhibition was -6.56% (inactive).
Regarding `CCN1CCN(c2cc3nc(C)n(Cc4ccccc4)c(=O)c3cc2NC(=O)c2ccccc2F)CC1`, the inhibition was -5.14% (inactive).
On to `COC(=O)c1ccc(OCC(=O)NC(C)(C)C)cc1`, for which the inhibition is -4.55% (inactive).
For the molecule `COc1cccc(-c2nn(-c3ccccc3)cc2/C=C(\C#N)C(=O)NCCCn2ccnc2)c1`, the inhibition is 3.86% (inactive).
As to `CCOC(=O)N1CCC(NC(=O)C(NS(=O)(=O)c2ccc3c(c2)CCN3C(=O)CC)C(C)C)CC1` (centres undefined), the inhibition was 1.81% (inactive).
For `Cc1cc(OCC(=O)Nc2nccs2)c2c(C)c(C)c(=O)oc2c1`, the inhibition is -9.45% (inactive).
As for `CC(=O)/C(=N\Nc1ccc(Cl)cc1Cl)Sc1cccc2cccnc12`, the inhibition is 1.24% (inactive).
Regarding `CCOc1ccc(-n2c(O)c(/C=N/c3ccnn3Cc3ccncc3)c3ccccc3c2=O)cc1`, the inhibition is 82.5% (active).
On to `Cc1oc2c(C)c3oc(=O)c(CC(=O)N[C@@H](CC(C)C)C(=O)N[C@@H](Cc4ccccc4)C(=O)O)c(C)c3cc2c1C`, for which the inhibition was 29.3% (inactive).
With `Cc1nc2ccc(C(=O)N3CCSCC3)cc2s1`, the inhibition is -9.73% (inactive).
The figure for `COC1=C/C(=C/c2c(N)n3nc(CC(=O)N4CCOCC4)sc3nc2=O)C=CC1=O` is 36% (inactive); for `C=CCn1c(SCC(=O)NCc2ccccc2)nnc1-c1cc(Br)ccc1O` it is -3.07% (inactive).
As to `CSC1=N/C(=C\C=C\c2cccs2)C(=O)S1`, the inhibition was 3.5% (inactive).
As for `CCOc1ccc(NC(=O)c2ccc(NC(=O)COC(=O)c3ccc(NC(=O)CC#N)cc3)cc2)cc1`, the inhibition is -22.9% (inactive).
Then `Cc1c(N=Nc2ccc(N(C)C)cc2)c(=O)n(-c2ccccc2)n1C`, with 37.7% (inactive); and `Cc1sc2nc(COC(=O)C(NC(=O)c3ccc(Cl)cc3Cl)C(C)C)[nH]c(=O)c2c1C` (centres undefined), with 13.5% (inactive); and `CC(=O)c1sc(N/N=C/c2ccc(C(C)C)cc2)nc1C`, with -6.77% (inactive).
Take `CCC(C)Cn1c(O)cc2nn(-c3nc4ccccc4s3)c(=O)c-2c1C` (centres undefined): the inhibition is 3.33% (inactive).
The figure for `CCCCCCSc1ccc([C@@H]2[C@H]3C(=O)N(CC)C(=O)[C@H]3[C@]3(C(=O)OC)CCCCN23)cc1` is 60.5% (active).
In the case of `Nc1nonc1-n1nnc(C(=O)N/N=C/c2cc(Br)ccc2O)c1CSC1=NCCS1`, the inhibition was 2.28% (inactive).
With `CCc1ccc(-c2cc(C(=O)NCc3ccco3)c3ccccc3n2)s1`, the inhibition was 33.8% (inactive).
The figure for `Cc1cc(/C=N/Nc2ccc([N+](=O)[O-])cn2)c(C)n1-c1cccc(C(=O)O)c1` is -0.18% (inactive); for `Cc1ccc(NC(=O)CN2CCc3ccccc3C2)cc1` it is -14.3% (inactive).
As for `COc1cc(/C=C2/SC(=S)N(Cc3ccccc3)C2=O)cc(OC)c1O`, the inhibition is 30.8% (inactive).
With `CCc1ccc(NC(=O)CS(=O)CC(=O)NCCCc2ccccc2)cc1` (centres undefined), the inhibition is 5.42% (inactive).
On to `O=C(Nc1ccc(-c2nnc(-c3ccccc3)o2)cc1)c1ccc(Br)o1`, for which the inhibition is -5.94% (inactive).
Regarding `Cc1ccc2cc(C#N)c(NCCNC(=S)NCCCN3CCOCC3)nc2c1`, the inhibition was -7.45% (inactive).
Regarding `O=C(CSc1nc2ccccc2c(=O)[nH]1)Nc1nc(-c2ccc(Br)cc2)cs1`, the inhibition is -3.66% (inactive).
The figure for `COc1cccc(NC(=O)C(C)Oc2ccccc2)c1` (centres undefined) is -2.75% (inactive); for `CCCOc1ccc(Cn2c(O)cc(=O)[nH]c2=O)cc1` it is 7.31% (inactive).
As for `CC(C)Oc1ccc(/C=C(\NC(=O)/C=C/c2ccco2)C(=O)NCCc2nc3ccccc3[nH]2)cc1`, the inhibition is 21% (inactive).
In the case of `Cc1cccc(OCc2nnc(SCc3nc4cc(C(F)(F)F)ccc4c(=O)[nH]3)o2)c1`, the inhibition is 42.8% (active).
Then `Cc1ccc(Nc2nc(Cl)c(C=O)s2)cc1`, with 47% (active).
`Cc1nc2ccccc2n1C(=O)N1CCOCC1`: the inhibition is -8.33% (inactive).
With `CCCCCCCCCCOC(=O)Cn1c(COc2cccc(OC)c2)[n+](C)c2ccccc21`, the inhibition was -11.8% (inactive).
With `Oc1c(CN2CCCC2)cc(COCc2ccccc2)c2cccnc12`, the inhibition is -28.1% (inactive).
As for `CC(C)Cn1c(CCC(=O)O)ccc1-c1cccs1`, the inhibition was -22.2% (inactive).
For the molecule `N#Cc1c(-c2cccs2)nc(SCC(=O)c2ccc(Br)cc2)[nH]c1=O`, the inhibition is 15.6% (inactive).
Turning to `CC(C)CC1C(=O)N(Cc2cn(Cc3ccco3)nn2)CCS(=O)(=O)N1Cc1ccc(-c2ccc(Cl)c(Cl)c2)cc1` (centres undefined), the inhibition was -6.74% (inactive).
Take `CCN(CC)C(=O)CSc1nc2ccccc2n1CC(=O)N1CCN(c2ccccc2OC)CC1`: the inhibition is -2.4% (inactive).
For the molecule `Cc1ccc(Nc2ccccc2N)cc1`, the inhibition is 15.5% (inactive).
